Screening results from PubChem.
Hits are enriched below; roughly 2.7% of the tested compounds scored in any of these assays.
Nrf2 inh: blocks Nrf2 signaling | Potency, µM (top dose mostly 46 µM), most hits filed as inhibitors | A549 ARE-Fluc reporter, luciferase luminescence, 18-24 h | 360,000 compounds, 2.1% hits; also: nearly all actives have a fitted effect of over 60% in size
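Concentration-response testing used A549 ARE_Fluc cells at 5000 cells/well. Following an 18-24 h compound incubation, viability was read by fluorescence (Ex 405/Em 525) and luciferase output by luminescence.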
ERG Ets-DNA blk: ERG Ets/DNA interaction inhibition | 370,000 compounds, 0.028% hits | Potency, µM (doses to about 76.9 µM), usual class: inhibitors | AID 624246 | fluorescence polarization, His-ERG Ets domain / labelled DNA; active = well fitted inhibition curve with a large enough effect in the polarisation, with a control signal flat; inconclusive = small, poorly fitted or top-dose-only effect, or effect the other way, or a change in a side signal; inactive = no such curve, though single readings can be large or run the other way; the % refers to the polarisation;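 also: polarization taken with two DNA probes labelled with fluorescein and Texas red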
Target sequence (P11308 whole entry, looked up, the tested form may be a part): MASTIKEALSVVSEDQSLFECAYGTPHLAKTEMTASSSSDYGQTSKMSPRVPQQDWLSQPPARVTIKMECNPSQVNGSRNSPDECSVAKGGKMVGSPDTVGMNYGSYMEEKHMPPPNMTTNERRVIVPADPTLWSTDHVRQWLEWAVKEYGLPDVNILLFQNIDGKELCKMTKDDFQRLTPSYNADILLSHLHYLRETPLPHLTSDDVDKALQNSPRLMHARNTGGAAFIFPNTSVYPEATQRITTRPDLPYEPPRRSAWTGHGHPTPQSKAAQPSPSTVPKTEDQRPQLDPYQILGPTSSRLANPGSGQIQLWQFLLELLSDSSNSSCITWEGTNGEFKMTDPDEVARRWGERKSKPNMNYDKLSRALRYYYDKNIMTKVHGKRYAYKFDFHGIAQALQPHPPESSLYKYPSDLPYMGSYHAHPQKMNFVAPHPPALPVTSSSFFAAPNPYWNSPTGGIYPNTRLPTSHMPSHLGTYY
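His-tagged ERG Ets domain (1 uM in the protein solution; 300mM KCl, 50mM Tris-HCl, 1mM EDTA, 1mM DTT, pH 7.5) received compound, then a probe mix of 5 nM fluorescein-DNA and 100nM Texas-615-DNA. Fluorescence polarization was read for both dyes.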
Nrf2 activator: Nrf2 pathway activation; AREc32 ARE-luciferase reporter (MCF7-derived line), luminescence, 24 h; Potency, µM (highest dose often 46.1 µM), usual class: activators; 410,000 compounds, 0.31% hits; also: nearly all actives have a fitted effect of over 65% in size
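Cells of the AREc32 ARE-luciferase line are plated in OPTI-MEM containing 5% FBS and left overnight at 37 deg C. Compounds are pinned in, incubation continues 24 hr, and firefly luciferase signal is then measured.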
ALOX12 inh: inhibitors of human 12S-lipoxygenase ALOX12 | 580,000 compounds, 1.1% hits | purified 12hLO, xylenol orange hydroperoxide absorbance | Potency, µM (series often up to 108 µM), hits mostly inhibitors | P18054
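Purified human 12hLO (150 nM final) in 25 mM Hepes, 0.01% Triton X-100, pH 7.0 was preincubated 15 min at room temperature with compound. Then 40 uM arachidonic acid was added, 30 min. Hydroperoxide was read by Fe-XO absorbance ratio 573/405 nm.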
LDHA inh: blocks human lactate dehydrogenase A; 480,000 compounds, 0.15% hits; activity change, % (values are at about 110 or 230 µM); purified LDHA, NADH/diaphorase-resazurin fluorescence; active compounds read low; P00338; AID 1347041; in the data active = activity change below about -30%; inconclusive = mostly about -25% to -30%
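Resorufin fluorescence (ex540/em590), read at 0 and 20 min after diaphorase/resazurin addition, reports the NADH left after a 5 min room-temperature reaction of 2 nM human LDH5 with 0.06 mM NADH and 0.2 mM pyruvate.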
A549 tox: A549 cytotoxicity, counter-screen for Nrf2 inhibitors. A549 ARE-Fluc cells, CellTiter-Fluor viability, 18-24 h. Potency, µM (titrated, usually from 46 µM), actives largely listed as inhibitors. 390,000 compounds, 0.16% hits
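A549 ARE_Fluc cells in 5% FBS OPTI-MEM were exposed to compounds in concentration-response for 18-24 h at 37 deg C. Viability was read by CellTiter-Fluor fluorescence (Ex 405/Em 525) after 30 min, before the luciferase read.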
Hits are given with their value; ! = a repeat was not active. Unless noted, calls follow the shape of the dose curve; as a rule, active = well fitted curve in the direction sought with a large enough effect; inconclusive = small, poorly fitted or top-dose-only effect, or another doubt; inactive = no such curve, though single readings can be large; an effect the other way counts as inactive or inconclusive.

How did CCc1nc2c(OCC(=O)c3ccc(Cl)cc3Cl)cccn2c1N(C=O)Cc1ccccc1 do in these assays?
Nrf2 activator: inactive; ALOX12 inh: 14µM; LDHA inh: inactive

Results for O=C(c1cccc2ccccc12)N1CCN(Cc2c[nH]c3ccccc23)CC1 ?
ALOX12 inh: 1µM; LDHA inh: inactive

What do the screens show for `Cc1cc(C)c2oc(-c3ccc(C)c(NC(=O)/C=C/c4ccco4)c3)nc2c1`?
Nrf2 inh: inactive; ERG Ets-DNA blk: inactive; Nrf2 activator: 5.6µM; ALOX12 inh: 50µM; LDHA inh: inactive; A549 tox: inactive

What do the screens show for `CC(=O)NC1=NN(C(C)=O)C(c2ccccc2OCc2ccccc2)S1` (configuration not stated)?
ALOX12 inh: inactive; LDHA inh: inactive

How did CCC(NC(=O)c1cc(COc2ccc(F)cc2Cl)on1)c1ccncc1 (configuration not stated) do in these assays?
Nrf2 inh: 16.4µM; ERG Ets-DNA blk: inactive; Nrf2 activator: inactive; ALOX12 inh: inactive; LDHA inh: inactive; A549 tox: inconclusive

What do the screens show for `CC1CC(C)CN(S(=O)(=O)c2ccc(C(=O)Nc3nnc(-c4cccs4)o3)cc2)C1` (configuration not stated)?
Nrf2 inh: 5µM; ERG Ets-DNA blk: inactive; Nrf2 activator: inactive; ALOX12 inh: inactive; LDHA inh: inactive; A549 tox: inconclusive

Results for Cc1nn(-c2ccccn2)c2nc(-c3cccs3)cc(C(=O)NCc3ccco3)c12 ?
Nrf2 inh: inconclusive; ERG Ets-DNA blk: inactive; Nrf2 activator: inactive; ALOX12 inh: inactive; LDHA inh: inactive; A549 tox: inactive

What do the screens show for `CC1CC(C)(C)NC(=S)N1CCC(=O)N1CCc2ccccc2C1` (configuration not stated)?
Nrf2 inh: inactive; ERG Ets-DNA blk: inactive; Nrf2 activator: inactive; ALOX12 inh: 40µM; LDHA inh: inactive; A549 tox: inactive

How did Nc1nc(-c2ccco2)nn1C(=O)c1ccccc1Cl do in these assays?
Nrf2 inh: 1.84µM; ERG Ets-DNA blk: inactive; Nrf2 activator: inactive; ALOX12 inh: inactive; LDHA inh: inactive; A549 tox: inactive

What do the screens show for `O=S(=O)(c1ccc2ccccc2c1)N1CCOCC1`?
Nrf2 inh: inconclusive; ERG Ets-DNA blk: inactive; Nrf2 activator: inactive; ALOX12 inh: inactive; LDHA inh: inactive; A549 tox: inactive

Results for O=C1CCCC2=C1C(c1ccc(OC(F)F)cc1)C=C1c3cc4c(cc3CCN12)OCCCO4 (configuration not stated) ?
ALOX12 inh: inconclusive; LDHA inh: inactive

How did S=C1NC2(CCCCCC2)NN1c1ccccc1 do in these assays?
ALOX12 inh: 1.4µM

What do the screens show for `CCC(CO)Oc1cc(NC(=O)c2ccccc2F)c2ncn(C(C)C)c2c1` (configuration not stated)?
Nrf2 inh: inactive; ERG Ets-DNA blk: inactive; Nrf2 activator: inactive; ALOX12 inh: 28.2µM; LDHA inh: inactive; A549 tox: inactive

How did CCOC(=O)Cc1cc(=O)n(-c2nc3ccccc3s2)[nH]1 do in these assays?
Nrf2 inh: inactive; ERG Ets-DNA blk: inactive; Nrf2 activator: inactive; ALOX12 inh: 7.94µM; LDHA inh: inactive; A549 tox: inactive

How did Cn1c(C(=O)N2CCN(c3ccc(Cl)cc3)CC2)cc2c(=O)[nH]c3ccccc3c21 do in these assays?
Nrf2 inh: inconclusive; ERG Ets-DNA blk: inactive; Nrf2 activator: inactive; ALOX12 inh: inconclusive; LDHA inh: inactive; A549 tox: inactive

Results for Oc1ccc(CNc2ccccc2)c2cccnc12 ?
Nrf2 inh: 5.2µM; ERG Ets-DNA blk: inactive; Nrf2 activator: inactive; LDHA inh: inactive; A549 tox: inactive
